Test results published in PubChem BioAssay AID1159580 (chemical genetic matrix, 2015).
Screen size: about 5,500 compounds; about 2,000 (36%) were called active. Inconclusive results (about 18%) are left out. Cut-off read from the data, not from the text of the source: active = normalized growth mostly below about 0.91 (no sharp cut-off); inconclusive = no clear call, values can overlap the other calls; inactive = mostly above about 0.92. This is one part of the list.

Assay: chemical genetic growth profiling, strain panel (AID 1159580);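 note: tested at 20 µM; growth read once vehicle control cultures reached saturation at 30 °C; 1 = growth at the plate median or of vehicle wells; lower values mean less growth of the strain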
Details: growth OD

Measured: normalized growth

CN[C@@H]1[C@H](OC2[C@H](O[C@H]3[C@H](O)[C@@H](O)[C@H](N=C(N)N)[C@@H](O)[C@@H]3N=C(N)N)O[C@@H](C)[C@]2(O)C=O)O[C@@H](CO)[C@H](O)[C@H]1O (stereo not given in full)
inactive: S. cerevisiae deletion strains, locus YKL009W, strain mrt4, stronger effect = lower value 1.03 | S. cerevisiae deletion strains, locus YKL068W, stronger effect = lower value 1 | S. cerevisiae deletion strains, locus YKL085W, strain MDH1 (second series), stronger effect = lower value 1 | S. cerevisiae deletion strains, locus YKL085W, strain MDH1, stronger effect = lower value 1 | S. cerevisiae deletion strains, locus YKL160W, strain elf1, stronger effect = lower value 1.02 | S. cerevisiae deletion strains, locus YKL190W, strain CNB1, stronger effect = lower value 0.997 | S. cerevisiae deletion strains, locus YKR001C, strain vps1, stronger effect = lower value 1.01 | S. cerevisiae deletion strains, locus YKR026C, strain gcn3, stronger effect = lower value 1 | S. cerevisiae deletion strains, locus YKR091W, strain srl3, stronger effect = lower value 1.01 | S. cerevisiae deletion strains, locus YLL001W, strain dnm1, stronger effect = lower value 1.03 | S. cerevisiae deletion strains, locus YLL026W, stronger effect = lower value 1.02 | S. cerevisiae deletion strains, locus YLL041C, strain sdh2, stronger effect = lower value 1 | S. cerevisiae deletion strains, locus YLR027C, strain aat2, stronger effect = lower value 1.02 | S. cerevisiae deletion strains, locus YLR039C, strain RIC1, stronger effect = lower value 0.997 | S. cerevisiae deletion strains, locus YLR058C, strain SHM2, stronger effect = lower value 1.01 | S. cerevisiae deletion strains, locus YLR102C, strain apc9, stronger effect = lower value 1.01 | S. cerevisiae deletion strains, locus YLR113W, strain HOG1, stronger effect = lower value 0.964 | S. cerevisiae deletion strains, locus YLR221C, strain rsa3, stronger effect = lower value 0.989 | S. cerevisiae deletion strains, locus YLR258W, strain gsy2, stronger effect = lower value 0.991 | S. cerevisiae deletion strains, locus YLR262C, strain YPT6 (second series), stronger effect = lower value 1.04 | S. cerevisiae deletion strains, locus YLR262C, strain YPT6, stronger effect = lower value 1.01 | S. cerevisiae deletion strains, locus YLR268W, strain sec22, stronger effect = lower value 1 | S. cerevisiae deletion strains, locus YLR320W, strain mms22, stronger effect = lower value 0.969 | S. cerevisiae deletion strains, locus YLR330W, strain CHS5, stronger effect = lower value 1 | S. cerevisiae deletion strains, locus YLR342W, strain FKS1 (second series), stronger effect = lower value 1.01 | S. cerevisiae deletion strains, locus YLR342W, strain FKS1, stronger effect = lower value 1.04 | S. cerevisiae deletion strains, locus YLR357W, strain rsc2, stronger effect = lower value 1.02 | S. cerevisiae deletion strains, locus YLR370C, strain arc18, stronger effect = lower value 1.02 | S. cerevisiae deletion strains, locus YLR371W, strain rom2, stronger effect = lower value 1.01 | S. cerevisiae deletion strains, locus YLR384C, strain iki3, stronger effect = lower value 1.01 | S. cerevisiae deletion strains, locus YLR418C, strain cdc73, stronger effect = lower value 1.02 | S. cerevisiae deletion strains, locus YML016C, strain PPZ1, stronger effect = lower value 1.02 | S. cerevisiae deletion strains, locus YML032C, strain rad52, stronger effect = lower value 1.01 | S. cerevisiae deletion strains, locus YML120C, strain ndi1, stronger effect = lower value 1.02 | S. cerevisiae deletion strains, locus YML124C, strain tub3, stronger effect = lower value 1.02 | S. cerevisiae deletion strains, locus YMR058W, strain fet3, stronger effect = lower value 1.02 | S. cerevisiae deletion strains, locus YMR078C, strain ctf18, stronger effect = lower value 1.02 | S. cerevisiae deletion strains, locus YMR125W, strain sto1, stronger effect = lower value 0.969 | S. cerevisiae deletion strains, locus YMR129W, stronger effect = lower value 1 | S. cerevisiae deletion strains, locus YMR205C, strain PFK2, stronger effect = lower value 1.02 | S. cerevisiae deletion strains, locus YMR223W, strain ubp8, stronger effect = lower value 1.02 | S. cerevisiae deletion strains, locus YMR231W, strain pep5, stronger effect = lower value 0.997 | S. cerevisiae deletion strains, locus YMR263W, strain SAP30, stronger effect = lower value 1.01 | S. cerevisiae deletion strains, locus YMR307W, strain GAS1, stronger effect = lower value 0.965 | S. cerevisiae deletion strains, locus YNL067W, strain RPL9B, stronger effect = lower value 1.01 | S. cerevisiae deletion strains, locus YNL071W, strain lat1, stronger effect = lower value 0.992 | S. cerevisiae deletion strains, locus YNL128W, strain TEP1, stronger effect = lower value 1.01 | S. cerevisiae deletion strains, locus YNL153C, strain GIM3, stronger effect = lower value 1.01 | S. cerevisiae deletion strains, locus YNL183C, strain NPR1, stronger effect = lower value 0.938 | S. cerevisiae deletion strains, locus YNL209W, strain ssb2, stronger effect = lower value 0.998 | S. cerevisiae deletion strains, locus YNL233W, strain BNI4, stronger effect = lower value 1.01 | S. cerevisiae deletion strains, locus YNL248C, strain rpa49, stronger effect = lower value 0.962 | S. cerevisiae deletion strains, locus YNL250W, strain rad50, stronger effect = lower value 1.02 | S. cerevisiae deletion strains, locus YNL271C, strain bni1, stronger effect = lower value 1.01 | S. cerevisiae deletion strains, locus YNL298W, strain CLA4, stronger effect = lower value 1.02 | S. cerevisiae deletion strains, locus YNL307C, strain MCK1, stronger effect = lower value 1.02 | S. cerevisiae deletion strains, locus YNL322C, strain KRE1 (second series), stronger effect = lower value 1 | S. cerevisiae deletion strains, locus YNR049C, strain mso1, stronger effect = lower value 0.999 | S. cerevisiae deletion strains, locus YNR052C, strain pop2, stronger effect = lower value 1 | S. cerevisiae deletion strains, locus YOL006C, strain TOP1, stronger effect = lower value 1.01 | S. cerevisiae deletion strains, locus YOL012C, strain htz1 1.07 | S. cerevisiae deletion strains, locus YOL147C, strain pex11, stronger effect = lower value 1.01 | S. cerevisiae deletion strains, locus YOR001W, strain rrp6, stronger effect = lower value 1.04 | S. cerevisiae deletion strains, locus YOR061W, strain CKA2, stronger effect = lower value 1.01 | S. cerevisiae deletion strains, locus YOR069W, strain VPS5, stronger effect = lower value 1.01 | S. cerevisiae deletion strains, locus YOR070C, strain gyp1, stronger effect = lower value 0.987 | S. cerevisiae deletion strains, locus YOR080W, strain dia2, stronger effect = lower value 1 | S. cerevisiae deletion strains, locus YOR083W, strain WHI5, stronger effect = lower value 0.989 | S. cerevisiae deletion strains, locus YOR106W, strain vam3, stronger effect = lower value 1.03 | S. cerevisiae deletion strains, locus YOR136W, strain idh2, stronger effect = lower value 1.02 | S. cerevisiae deletion strains, locus YOR144C, strain elg1, stronger effect = lower value 1.02 | S. cerevisiae deletion strains, locus YOR184W, strain ser1, stronger effect = lower value 1.03 | S. cerevisiae deletion strains, locus YOR231W, strain MKK1, stronger effect = lower value 0.979 | S. cerevisiae deletion strains, locus YOR265W, strain rbl2, stronger effect = lower value 1.01 | S. cerevisiae deletion strains, locus YOR270C, strain vph1, stronger effect = lower value 1.02 | S. cerevisiae deletion strains, locus YOR290C, strain snf2, stronger effect = lower value 0.977 | S. cerevisiae deletion strains, locus YOR316C, strain cot1, stronger effect = lower value 1.01 | S. cerevisiae deletion strains, locus YPL051W, strain arl3, stronger effect = lower value 1.01 | S. cerevisiae deletion strains, locus YPL055C, strain LGE1, stronger effect = lower value 1.01 | S. cerevisiae deletion strains, locus YPL078C, strain atp4, stronger effect = lower value 1.04 | S. cerevisiae deletion strains, locus YPL106C, strain sse1, stronger effect = lower value 0.987 | S. cerevisiae deletion strains, locus YPL240C, strain hsp82, stronger effect = lower value 1.01 | S. cerevisiae deletion strains, locus YPL241C, strain CIN2, stronger effect = lower value 1 | S. cerevisiae deletion strains, locus YPL256C, strain CLN2, stronger effect = lower value 0.976 | S. cerevisiae deletion strains, locus YPR119W, strain clb2, stronger effect = lower value 1.01 | S. cerevisiae deletion strains, locus YPR141C, strain kar3, stronger effect = lower value 1.01 | S. cerevisiae deletion strains, locus YPR163C, strain tif3, stronger effect = lower value 1.02 | S. cerevisiae deletion strains, locus YPR167C, strain met16, stronger effect = lower value 1.02 | S. cerevisiae deletion strains, strain wtn01, stronger effect = lower value 1.01 | S. cerevisiae strains, strain wild type, stronger effect = lower value 1.01
